# ± gives the standard deviation of the averaged measurements. Whole data set: some 25,000 sequences, median “ln(normalized median fluorescence intensity)” near 8.9, cut for the highest 2% near 10. This is one part of a sample in which the highest values are shown more often than they occur.
# System: PfAP2-LT AP2 domain (GST-tagged)
# Assay: gcPBM binding intensity (ln(normalized median fluorescence intensity)); higher = stronger DNA binding
# Method in brief: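 GST-tagged P. falciparum DNA-binding domains, expressed in E. coli (about 25 μg on average), were applied for 1 h to an Agilent 4 × 180k array of primer-extended double-stranded 36-bp intergenic genomic probes plus negative controls. The binding buffer was 1× PBS with 1% milk, 0.2 mg/ml BSA, 0.5% salmon testes DNA and 0.03% Triton X-100. Bound protein was detected with Alexa488 anti-GST antibody and scanned at 488 nm. Binding intensity is the highest Masliner-normalised natural-log median intensity across replicate spots of either probe orientation.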
row,Sequence,gcPBM binding intensity (ln)
1,ACAAAAGGGGAATACACACACATATATAAATAAATA [CACACA_site7111],9.59 ± 0.6
2,AATATGAACAGACACACACACACAAAAAAAAAAAAA [CACACA_site2012],9.9 ± 0.56
3,GGGTATATATTATTATGTACACATGTATAAAATAAG [XGTACX_site2633],8.8 ± 0.52
4,TAGTATAATATGAACACACACACACCGACAAAAAAA [CACACA_site5151],9.96 ± 0.2
5,ATAATTTTCCATATTTGTACATATTTTTTTCCCTTG [XGTACX_site8146],8.92 ± 0.59
6,AATAAATATATAAATACACACAAACATACAGATATA [CACACA_site6088],9.37 ± 0.35
7,ATTTTTTATGGACAAAAGACCTCTGATGTAAATATA [CACACA_negctrl_site1081],8.38 ± 0.4
8,TATACATACACATACACACATACACCCATACACATA [CACACA_site1746],9.69 ± 0.33
9,CATACACAAGAAAATTCACACACACCCATATATATA [CACACA_site9288],9.87 ± 0.23
10,ATAAAAAGGAGACACACACACACACGCATATTTATA [CACACA_site6551],10.3 ± 0.26
11,AAAAATTTTAATTAGGAACACACATATATATATATA [CACACA_site9016],9.48 ± 0.42
12,AAAAAAAATATATATGCACACACAAAAAAACAAATT [CACACA_site8349],9.48 ± 0.37
13,AAAAAAAAAAAAAAAACACACAATTGAATTATTAAG [CACACA_site2864],8.7 ± 0.61
14,AATAAATATAAATAAATAAATATATATATATATTTG [CACACA_negctrl_site1486],8.56 ± 0.4
15,CATATACATAGACACACACACACATAAATAAATATA [CACACA_site6749],9.91 ± 0.33
16,AAAATAATAATAGGCACACATATATATATATATATA [CACACA_site2058],9.99 ± 0.21
17,GTTTGGTGGTGTTTTGGTACGTACGGGGGGGTATGT [XGTACX_site1983],10.9 ± 0.18
18,TTTGTAAAACTATATTGTACTTTTATATATCTACAA [XGTACX_site5507],8.56 ± 0.47
19,CATACACAGAAACACACACACATATATACATATATA [CACACA_site1094],9.98 ± 0.24
20,ATTTTTTTTATTTTTTATATAATTTTTTTATATTAT [CACACA_negctrl_site1521],8.69 ± 0.5
21,TAATTTAGTATCTTTACATGCGGGCATTATGTCATA [TGCATGCA_site167],8.74 ± 0.4
22,GCACAAATATATATATATATATATATATATATATAT [GTGCAC_negctrl_site661],10.2 ± 0.12
23,AAAAAAAAAAAACACACACACACACCCATACATACA [CACACA_site707],10.4 ± 0.14

row,Sequence,gcPBM binding intensity (ln)
1,AGGATATGCAGACACACACACATATATATATATATA [CACACA_site2201],10.3 ± 0.23
2,TTTTTCTAATTATGCACACATATCAAAATATTCAAT [CACACA_site2749],8.79 ± 0.46
3,ATAGTATACAGACACACACACACACCGATATATATA [CACACA_site8511],10.1 ± 0.13
4,TATTTTAAAAAAAAAAGTACACATAATATATATAAC [XGTACX_site5416],8.57 ± 0.57
5,CACAAACACCCAAACACACACACACCGACATACATA [CACACA_site4410],10.1 ± 0.46
6,TAATTAACCTATGCATTCATATAGATACATAAATAT [CACACA_negctrl_site885],8.72 ± 0.51
7,AAAAAAAAAAAAAACACACACACACGCAAATACATA [CACACA_site6474],10.3 ± 0.27
8,ATATATTTTGTTATGGTGCGTAAGAAATATATTCTT [GTGCAC_site9825],8.73 ± 0.43
9,ATATATATATATATATGTACATATATATATAATTTT [XGTACX_site4146],9.34 ± 0.54
10,AAATAAAACAAACACACACACACATACACAAAAAAA [CACACA_site3849],10.12 ± 0.035
11,GAGAAATGGAGACACACACACATATTATATATATAT [CACACA_site1532],9.85 ± 0.15
12,GATGAAAATAGAAATACACACTAAAAAATAAAATTA [CACACA_site4764],8.85 ± 0.52
13,TTTTGAAAGTTTTTGTGTCCACATATATTTATATAT [XGTACX_site6563],8.94 ± 0.44
14,ATAAAAAAAGGACACACACACATATATTTATTTATA [CACACA_site7438],9.71 ± 0.19
15,GTACATACATAAAACACACACATATAGATTTATATA [CACACA_site6945],9.47 ± 0.33
16,GAATACACCACGCACACACACTTGAGAAAAAATAAA [CACACA_site7747],9.66 ± 0.47
17,ATTTTAACCAATTATTGTACTTGGTTATTCTTTTTT [XGTACX_site7453],8.94 ± 0.45
18,CAAACCCACGGACACACACACACAAAAATGATTAAA [CACACA_site5365],9.71 ± 0.38
19,AATTATTTATTGAGAGTGCAACAAATTATTTCAAAT [GTGCAC_site9461],8.44 ± 0.49
20,ATATATATATATAACACACGCAAAAAAATTAAATAA [CACACA_site1400],9.16 ± 0.38
21,CGCGCACCCAGACACACACACACACCCATATATATA [CACACA_site2203],9.96 ± 0.25
22,TATATAAATAGATACACACATACATACATACATACA [CACACA_site260],9.61 ± 0.37

# Reference: the supplement of paper PMC11417369
